This is a sample that favours compounds with a hit; in the whole collection about 3.6% have one here.
HSP90 inh: inhibitors of HSP90 luciferase refolding in rabbit reticulocyte lysate; luciferase refolding luminescence, 3 h; inhibition, % at 5.6 µM; actives 0.91% (n = 290,000);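 active means inhibition above the screen-wide mean plus 3 SD, computed separately per campaign, cut at about 16% in these data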;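 further: 0% = DMSO wells and 100% = 60 µM geldanamycin wells; inhibitors lower the luminescence because luciferase stays unfolded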
Mdm2-MdmX inh: human Mdm2/MdmX binding inhibition; O15151+Q00987; SaOS-2 split-luciferase Mdm2/MdmX complementation, luminescence; inhibition, % at 8 µM; actives 3% (n = 330,000); AID 485346;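 active means inhibition of at least 50% at 8 µM in the primary screen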
Target sequence (O15151 whole entry, looked up): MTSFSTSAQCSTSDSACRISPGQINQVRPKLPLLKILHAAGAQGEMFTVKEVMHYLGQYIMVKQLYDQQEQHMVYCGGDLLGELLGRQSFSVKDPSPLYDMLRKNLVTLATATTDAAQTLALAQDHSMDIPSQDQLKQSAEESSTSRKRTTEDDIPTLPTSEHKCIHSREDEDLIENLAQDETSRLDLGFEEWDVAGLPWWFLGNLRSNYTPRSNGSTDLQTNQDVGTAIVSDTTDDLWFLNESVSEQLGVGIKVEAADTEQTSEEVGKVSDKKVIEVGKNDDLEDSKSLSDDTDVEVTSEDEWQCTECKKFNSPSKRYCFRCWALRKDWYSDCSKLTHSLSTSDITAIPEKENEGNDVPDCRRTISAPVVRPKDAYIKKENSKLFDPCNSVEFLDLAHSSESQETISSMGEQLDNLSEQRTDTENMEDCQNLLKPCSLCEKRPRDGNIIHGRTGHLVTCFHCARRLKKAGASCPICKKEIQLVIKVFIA
Target sequence (Q00987 whole entry, looked up): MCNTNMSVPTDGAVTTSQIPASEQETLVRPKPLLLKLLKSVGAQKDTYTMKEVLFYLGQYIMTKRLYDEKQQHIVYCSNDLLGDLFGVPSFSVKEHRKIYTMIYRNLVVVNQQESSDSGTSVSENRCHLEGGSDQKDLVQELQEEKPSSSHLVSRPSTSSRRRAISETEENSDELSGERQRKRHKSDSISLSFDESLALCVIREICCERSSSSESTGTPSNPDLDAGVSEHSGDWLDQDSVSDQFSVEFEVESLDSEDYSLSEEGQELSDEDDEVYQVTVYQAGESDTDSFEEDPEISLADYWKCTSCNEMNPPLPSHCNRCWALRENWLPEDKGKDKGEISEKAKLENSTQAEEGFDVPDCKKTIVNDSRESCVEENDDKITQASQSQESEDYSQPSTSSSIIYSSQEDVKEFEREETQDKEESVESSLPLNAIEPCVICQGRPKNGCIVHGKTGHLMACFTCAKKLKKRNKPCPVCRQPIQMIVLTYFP
Peg3 prom inh: reduces Peg3 promoter-driven luciferase expression in HeLa; HeLa PEG-Prom luciferase reporter, luminescence, overnight; inhibition, % at 20 µM; actives 1.7% (n = 360,000); AID 588405;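 active means inhibition of at least 50% at 20 µM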
CF NFkB block: blocks PAF-induced NF-kB reporter in cystic fibrosis cells; KKLEB NF-kB-GFP reporter, GFP fluorescence overnight; inhibition, % at 5 µM; AID 588850; actives 0.86% (n = 360,000);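 active means at least 50% inhibition at 5 µM, scaled per plate between neutral and stimulator controls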;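 further: PAF is a Pseudomonas aeruginosa culture filtrate used as stimulus; plate controls were PAF-stimulated DMSO wells for no effect and unstimulated DMSO wells for full effect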
KKLEB tox: CF airway cell cytotoxicity counter-screen. activity change (cytotoxicity), % at 5 µM. actives 0.36% (n = 360,000). KKLEB CF airway cells viability, ATPlite luminescence, overnight; hits give low values; cells stimulated with P. aeruginosa culture filtrate. AID 602141;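 active means corrected activity change at or below -50% at 5 µM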
LGR2 antag: inhibitors of bursicon-induced Drosophila LGR2 receptor cAMP signaling. HEK293 LGR2, CRE-luciferase, bursicon-stimulated, 4 h. inhibition, % at 9.99 µM. actives 0.35% (n = 380,000);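 active means drop in luminescence signal, shown as inhibition above about 50% in the replicate tests, limit read from the data, passing the limit was not always enough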;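 further: agonist challenge used bursicon conditioned medium at about half maximal strength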
Mdm2-MdmX conf: human Mdm2/MdmX binding inhibition, confirmed; inhibition, % at 8 µM; actives 55% (n = 10,000); AID 489028; luminescent assay; shares compounds with Mdm2-MdmX inh; in the data active means inhibition above about 40%
FLuc counter: full-length luciferase inhibition in Mdm2/MdmX counter-screen; inhibition, % at 8 µM; actives 77% (n = 6,200); SaOS-2 full-length luciferase counterscreen, luminescence; shares compounds with Mdm2-MdmX inh;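 active means mean inhibition at 8 µM reaching about 37%, which flags the compound as non-specific, limit read from the data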;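 further: p53-null SaOS-2 cells with luciferase driven by a doxycycline-inducible promoter; compound on cells about two nights before reading with doxycycline added after day one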
An asterisk follows results filed as active; · = no result given.

SMILES	HSP90 inh	Mdm2-MdmX inh	Peg3 prom inh	CF NFkB block	KKLEB tox	LGR2 antag	Mdm2-MdmX conf	FLuc counter
COc1ccc(CN(C)C[C@@H]2OCCCC[C@@H](C)Oc3ccc(NS(=O)(=O)c4c(C)noc4C)cc3C(=O)N([C@@H](C)CO)C[C@H]2C)cc1	·	·	·	·	·	2	·	·
CC(=O)N(C)C[C@H]1Oc2cc(-c3cccnc3)ccc2S(=O)(=O)N([C@H](C)CO)C[C@H]1C	·	·	·	·	·	5	·	·
Cn1cncc1C#Cc1c(C=O)[nH]c2ccccc12	·	71*	46	43	-13	30	42*	66*
CCc1nc(SCC(=O)NCc2ccco2)c2c3c(sc2n1)CCCC3	-3	25	-1	0	-6	·	·	·
CN(C)CC(=O)Nc1ccc2c(c1)[C@H]1C[C@H](CC(=O)NCCc3ccccc3)O[C@H](CO)[C@H]1O2	·	·	·	·	·	-16	·	·
COc1ccc(-c2[nH]ncc2N=Nc2ccccc2)cc1	2	66*	8	-65	-16	0	58*	85*
Cc1cccc(NS(=O)(=O)c2cc(C(=O)OCC(=O)Nc3cc(C)on3)ccc2C)c1	3	9	26	-7	-1	·	·	·
C[C@@H]1CN([C@@H](C)CO)C(=O)c2cc(NC(=O)CCCN(C)C)ccc2O[C@@H](C)CCCCO[C@@H]1CN(C)C(=O)Cc1ccccc1	·	·	·	·	·	-11	·	·
Cc1cccn2c(=O)c3cc(C(=O)NC4CCCC4)n(C)c3nc12	0	51*	0	-10	2	-8	51*	67*
O=C(NCC1CC1)[C@H]1[C@H](CO)[C@H]2Cn3c(ccc(C4=CCCCC4)c3=O)[C@@H]1N2	·	·	·	·	·	-2	·	·
CCOC(=O)c1sc2nc(SC)nc(-c3ccc(Cl)cc3)c2c1N	-5	60*	2	5	1	·	13	·
COc1ccc(-c2[nH]c(-c3ccc(C)cc3)nc2SCC(=O)Nc2nccs2)cc1	1	-21	32	-14	1	2	·	·
O=C(C[C@H]1C[C@H](C(=O)N2CCCCC2)[C@@]2(CCc3ccccc3)c3[nH]c4ccc(Cl)cc4c3CCN2C1=O)NCCC1=CCCCC1	·	77*	47	34	-12	0	25	·
O=C(Nc1ccc2c(c1)[C@H]1C[C@@H](CC(=O)N3CCc4ccccc4C3)O[C@@H](CO)[C@H]1O2)C1CCC1	·	·	·	·	·	1	·	·
CC(C)C(=O)Nc1ccc2c(c1)C(=O)N(C)[C@H]1CC[C@@H](CC(=O)NCCc3ccccc3)O[C@H]1CO2	·	·	·	·	·	-2	·	·
CCCn1c(N)c(C(=O)CSc2nc3ccccc3s2)c(=O)[nH]c1=O	3	82*	-7	-29	-10	16	79*	49*
CCOc1ccccc1NC(=O)C(CC)Sc1nc2ccncc2[nH]1 (stereo not drawn)	-1	14	16	-12	6	8	·	·
C[C@@H]1CN([C@@H](C)CO)C(=O)c2cc(C#CC3CC3)cnc2O[C@@H]1CN(C)Cc1ccccn1	·	·	·	·	·	8	·	·
CO[C@@H]1CN(C)C(=O)c2ccc(NC(=O)NC(C)C)cc2OC[C@@H](C)N(Cc2ccc(-c3ccccn3)cc2)C[C@@H]1C	·	·	·	·	·	24	·	·
COc1cc(/C=C(\C#N)c2nc3ccccc3[nH]2)cc(Br)c1OCc1ccc(F)cc1	2	75*	-6	-2	5	·	33	39*
COc1cc2c(c(OC)c1OC)-c1ccc(N(C)CC(OC)OC)c(=O)cc1[C@@H](NC(C)=O)CC2	0	68*	3	42	-10	-12	63*	132*
C[C@H]1CN([C@@H](C)CO)C(=O)c2cccc(NC(=O)c3ccncc3)c2O[C@@H]1CN(C)C(=O)Nc1ccc(F)cc1	·	·	·	·	·	1	·	·
C#Cc1ccc([C@@H]2C=C(C(=O)N3CCN(Cc4ccccc4)CC3)O[C@H](OCCCCO)C2)cc1	0	57*	12	22	-3	·	77*	37*
CC(=O)Nc1nc2ccccc2n1Cc1ccccc1Cl	-1	67*	-4	-24	-11	36	60*	67*
COC(=O)c1cc(-c2ccc(Br)cc2)c2c(=O)n(C)c(=O)n(C)c2n1	3	72*	15	12	-12	1	4	·
SMILES	HSP90 inh	Mdm2-MdmX inh	Peg3 prom inh	CF NFkB block	KKLEB tox	LGR2 antag	Mdm2-MdmX conf	FLuc counter
CC(C)c1nc(SCC(=O)Nc2ccc(N3CCOCC3)cc2)c2ccccc2n1	3	53*	5	4	-14	·	13	·
CCCc1c(C(=O)N/N=C(\C)c2ccccc2O)nnn1-c1nonc1N	·	·	37	-15	-7	1	·	·
COc1ccc2[nH]c3c4c(ccc3c2c1)C(=O)C=CC4=O	6	75*	117*	64*	-19	12	80*	2
CC(=O)Nc1sc(N/N=C\c2ccccc2Cl)nc1-c1cccs1	-1	51*	-151	-6	10	-7	61*	96*
CO/N=C/C(=N\Nc1ccc(C)cc1)C(=O)c1ccc(OC)cc1	-4	55*	26	8	-18	·	58*	65*
CSc1ncccc1C(=O)OCC(=O)c1ccc2c(c1)NC(=O)CO2	1	68*	12	-14	0	-2	21	·
C[C@@H]1CCCCO[C@H](CN(C)C(=O)C2CCCCC2)[C@H](C)CN([C@@H](C)CO)C(=O)c2cc(NC(=O)NC3CCCCC3)ccc2O1	·	·	·	·	·	10	·	·
COc1cc(-c2ccc3sc(-c4ccsc4)c(C#CCO)c3c2)cc(OC)c1OC	·	74*	56*	9	8	15	39	69*
O=C(NCc1ccc2c(c1)OCO2)[C@@H]1[C@@H](CO)[C@@H]2Cn3c(cccc3=O)[C@H]1N2Cc1ccccc1	·	·	·	·	·	-1	·	·
O=[N+]([O-])c1cc(Cl)c(O)c2ncccc12	2	51*	57*	15	1	-3	54*	56*
Cc1cccc(NCc2ccccc2O)c1C	-2	-9	-17	-2	-24	·	·	·
c1nc(CCO[C@H]2CCCCO2)cc2cc3c(cc12)OCO3	·	56*	24	-6	8	91*	35	·
COc1ccc(CNC(=O)COC(=O)c2ccccc2OCC(=O)Nc2ccc(SC(F)F)cc2)cc1	0	99*	18	18	-23	4	16	·
COc1ccccc1C1CC(=O)Nc2cc3c(cc21)OCCO3 (stereo not drawn)	4	55*	9	34	-16	-2	59*	64*
Cc1ccc(C(=O)Nc2cccc(C(F)(F)F)c2)cc1NC(=O)c1nccn1C	·	-9	4	19	3	3	·	·
COc1ccc(Nc2oc(COc3ccc(OC)cc3)nc2C#N)cc1	1	63*	48	0	0	·	80*	59*
